NS1 inh = qHTS Assay for Inhibitors of Influenza NS1 Protein Function; Potency, µM (series often up to 46.1 µM), for inactives: at the highest dose activity, positive = more growth; 270,000 compounds, 0.4% hits; calls by dose curve; note: potency is the fitted concentration of half-maximal effect; actives are rising curves; nearly all actives have a fitted effect of over 50% in size
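S. cerevisiae expressing influenza A NS1, grown in glucose, washed, then diluted 1:100 into pH 6.0 -URA galactose medium with 23 nl compound. Growth recovery read as OD600; NS1-free strain serves as control.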
Tb PYK inh = qHTS of Trypanosoma Brucei Inhibitors; TbPYK enzyme, Kinase-Glo Plus ATP luminescence, 45 min; Potency, µM (series often up to 76.8 µM), without a hit: top-dose activity, negative = inhibition, actives largely listed as inhibitors; AID 624173, 2012; 410,000 compounds, 0.12% hits; pyruvate kinase (Trypanosoma brucei), Q57TT1; note: potency is the fitted concentration of half-maximal effect; % is set by controls: 0 for no effect and ±100 for the full control effect; nearly all actives have a fitted effect of over 50% in size
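Screened from lowest to highest concentration, compounds were pinned into TbPYK/substrate mixtures, and ADP (130 uM final) was added. Plates sat at room temperature for 45 min prior to Kinase-Glo Plus detection by luminescence.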
SARS PLP yeast = qHTS of Yeast-based Assay for SARS-CoV PLP. S. cerevisiae expressing SARS-CoV PLpro, growth rescue. Potency, µM (titrated, usually from 32.9 µM), inactives show top-dose activity, positive = growth rescue, most hits filed as activators. 330,000 compounds, 0.19% hits. AID 485353, 2010; calls by dose curve; note: potency is the fitted concentration of half-maximal effect; 0% is about no effect; nearly all actives have a fitted effect of over 55% in size
LmPK inh = qHTS Assay for Inhibitors of Leishmania Mexicana Pyruvate Kinase (LmPK); 290,000 compounds, 0.37% hits; Q27686; purified LmPK, Kinase-Glo ATP luminescence, 1 h; Potency, µM (titrated, usually from 57.5 µM), for inactives: at the top dose activity change, negative = inhibition, most hits filed as inhibitors; note: potency is the fitted concentration of half-maximal effect; % is set by controls: 0 for no effect and ±100 for the full control effect
Target sequence (Q27686 whole entry, looked up): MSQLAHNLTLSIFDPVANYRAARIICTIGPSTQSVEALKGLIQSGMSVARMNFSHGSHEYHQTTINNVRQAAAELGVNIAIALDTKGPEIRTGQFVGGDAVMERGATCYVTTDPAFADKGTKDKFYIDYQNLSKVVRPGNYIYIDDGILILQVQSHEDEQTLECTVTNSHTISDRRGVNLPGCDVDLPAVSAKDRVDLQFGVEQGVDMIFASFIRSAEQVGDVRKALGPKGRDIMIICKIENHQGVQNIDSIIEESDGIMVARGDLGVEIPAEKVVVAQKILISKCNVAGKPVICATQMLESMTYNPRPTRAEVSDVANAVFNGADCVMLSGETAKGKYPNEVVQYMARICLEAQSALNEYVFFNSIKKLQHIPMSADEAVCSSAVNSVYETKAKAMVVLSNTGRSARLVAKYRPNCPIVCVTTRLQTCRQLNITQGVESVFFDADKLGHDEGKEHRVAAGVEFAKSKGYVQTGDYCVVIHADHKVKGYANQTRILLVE
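Screened at intermediate enzyme activity to detect both inhibitors and activators: LmPK at 0.1 nM, with a 0.5 nM enzyme column as activation reference. PEP 0.5 mM, ADP 0.1 mM; ATP detected by luminescence after 1 h.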
CHX counter = Cycloheximide Counterscreen for Small Molecule Inhibitors of Shiga Toxin; 300,000 compounds, 12% hits; max response, %; cell reporter, cycloheximide protein synthesis inhibition counterscreen; in the data active = max response mostly above about 13%, no sharp cut-off; inactive = mostly below about 14%; note: read at 38.3 µM for the half of the compounds with a filed dose; 0% is about no effect
Shiga inhibitor = A qHTS for Small Molecule Inhibitors of Shiga Toxin; Vero cells, Shiga toxin protein synthesis inhibition reporter; inhibition, % at 38.7 µM; 290,000 compounds, 9.2% hits; in the data active = inhibition mostly above about 28%, no sharp cut-off; inactive = mostly below about 43%; note: 0% is about no effect
Starred values were filed as active, the others as inactive; ? = inconclusive; / = not tested or not shown; [ ] = dose if it differs, or a comment. This excerpt belongs to a sample that is enriched for hits. Unless noted, calls come from the whole dose curve; as a rule, active = well fitted curve in the direction sought with a large enough effect; inconclusive = small, poorly fitted or top-dose-only effect, or another doubt; inactive = no such curve, though single readings can be large; an effect the other way counts as inactive or inconclusive.

SMILES	NS1 inh	Tb PYK inh	SARS PLP yeast	LmPK inh	CHX counter	Shiga inhibitor
Cc1ccc(NC(=O)CCc2c(C)nn(-c3ccc(N4CCCCC4)nn3)c2C)cc1C	-22.5%	0.7%	4.3%	0.9%	43.2*	69.7*
CCCCNC(=O)COC(=O)c1c2c(nc3ccccc13)/C(=C/c1cccs1)CC2	?	-2.8%	-19.4%	-1.4%	51.8*	103.6*
CC(C)(C)C(=O)Nc1nc2c(s1)CN(Cc1ccccc1)CC2	-0.4%	2.2%	1.0%	2.2%	44.1*	67.2*
COc1ccc(-c2cn(Cc3ccc(C(=O)c4ccccc4)cc3)nn2)cc1	37.8%	3.8%	4.1%	0.4%	43.0*	62.0*
Fc1ccc(NCc2nnc(SCc3ccccc3)o2)cc1	-6.4%	-0.9%	-2.3%	0.0%	11.6	15.3
Cc1cc(F)ccc1-c1cc(C(=O)Nc2ccc(F)cc2)[nH]n1	/	-4.2%	/	/	/	/
c1ccc(-c2ncc3ccccn23)cc1	7.4%	-2.9%	-0.5%	6.4%	15.4*	59.5
Cc1nnc(SCc2c(Cl)cccc2Cl)s1	-0.1%	3.4%	9.1%	7.8%	32.2*	59.6*
COc1ccc(C2=Nn3c(nnc3-c3cccc(OC)c3OC)SC2)cc1OC	/	/	/	/	5.4	-16.7
COc1ccc(CCNc2ncnc3c2c(-c2ccccc2)cn3-c2ccc(Cl)cc2)cc1OC	/	2.2%	/	/	/	/
O=C(Nc1cccc(C(=O)O)c1)/C(=C\c1ccc2c(c1)OCO2)NC(=O)c1ccc(Br)o1	/	-16.5%	0.3%	2.4%	16.4*	45.4*
CN=c1scc(-c2ccccc2F)n1/N=C/c1ccc(O)c(O)c1O	/	?	-16.4%	?	-14.3	-43.3
Cn1cccc1CNC(=O)Nc1ccccc1	18.5%	-2.7%	-12.4%	-22.4%	42.7*	52.4*
Cc1c(C(=O)N2CCN(C)CC2)oc2ccc(Br)cc12	-13.5%	-4.1%	-1.0%	-2.0%	33.4*	46.3*
CN(/N=C/c1ccc(Cl)cc1)c1ncc(Cl)cc1C(F)(F)F	-0.5%	1.8%	-1.0%	-0.4%	11.4*	1.3
CCc1nnc2c(N3CCN(c4cc(Cl)ccc4C)CC3)nc3ccccc3n12	/	-1.1%[15.4 µM]	/	/	/	/
CCOC(=O)C1(Cc2cccc(OC)c2)CCCN(C(=O)c2ccc(OC)o2)C1 (centres undefined)	14.0%	-0.7%	1.0%	-4.6%	40.5*	113.3*
COCCN(CC1CCCN(C2Cc3ccccc3C2)C1)C(=O)c1cccs1 (centres undefined)	-5.8%	-2.2%	-7.4%	4.2%	27.1*	29.0*
COc1cc(C2C(C(=O)OC(C)C)=C(C)N=C3SCCC(=O)N32)ccc1OCc1ccccc1 (centres undefined)	/	-0.6%	/	/	/	/
CCOc1ccc(N2C(=O)c3[nH]nc(-c4ccc(OC)cc4)c3C2c2cccs2)cc1 (centres undefined)	/	-6.1%	/	/	/	/
CC(C)NC(=O)c1cc(-c2ccc(Br)cc2)on1	-1.0%	?	2.3%	-1.0%	48.8*	121.8*
COc1ccc(N=Cc2sc(O)c3ccccc23)cc1	6.6%	0.4%	-6.6%	-8.2%	66.1*	87.2*
COc1cccc(NC(=S)N/N=C2\CC3CCC2(C)C3(C)C)c1 (centres undefined)	/	-20.4%	0.8%	-2.7%	41.0*	78.0*
Cc1nc(SCC(=O)Nc2cccc(C(=O)O)c2)n[nH]1	-2.9%	-10.9%	-10.1%	-2.5%	-2.5	-5.9
O=C(/C=C/c1ccc(Cl)c([N+](=O)[O-])c1)Nc1cccnc1	3.1%	3.4%	1.6%	-4.5%	12.5	17.4
CN(Cc1ccccc1)C(=O)c1cccc(NC(=O)Cc2ccc(NC(=O)C3CCCN(C(=O)C4CCCC4)C3)cc2)c1 (centres undefined)	/	3.1%	/	/	/	/
COc1ccccc1NC(=S)NNC(=O)c1c(Cl)c(C)nn1C	-26.2%	-24.4%	-2.8%	-5.9%	10.2	42.7*
CCCCNc1c(-c2cccc(-c3ccc(OC)cc3)c2)nc2ccc(C)cn12	/	0.3%	0.1%	/	/	/
O=C(CSc1ccc(Br)cc1)NCC1CCCO1 (centres undefined)	/	-21.5%	-5.2%	2.3%	19.3	47.1
O=C(Nc1ccc(C2SCCS2)cc1)c1ccccc1	-2.8%	-13.7%	-5.0%	-28.8%	60.3*	135.8*

Screening data as filed in PubChem.
